Assay results published in the supplement of paper PMC10849652.
Targets with a hit are over-represented here; the source holds about 7,900 in all. About 0.6% of all pairs of compound and target were hits.

Columns and labels:
Test in all cases: log2 fold change, soluble protein after heating vs DMSO (PISA); higher = thermal stabilisation; K562 cells, 10 uM, 30 min; active = over 0.2 and 3.5 SD of the protein, either way, in both replicates (recomputed)
YWHAB = YWHAB (UniProt P31946)
Procedure, shortened: (§1)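 Quantification of soluble protein used TMTpro 16plex LC-MS/MS, with channel sums equalised. Samples were the supernatant after 21,000xg for 90 min of pooled aliquots from K562 cells (2×10^6 cells/mL) treated with 10 μM compound for 30 min, heated for 3 min over 48°C-58°C, and extracted in PBS with 0.5% NP-40 at 4°C. Values, from duplicates, describe thermal stability against control samples on a log2 fold-change scale.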

YWHAQ = YWHAQ (UniProt P27348)
Procedure, shortened: as §1

YWHAZ [1] = biological target: YWHAZ (UniProt P63104)
Procedure, shortened: as §1

YY1 = YY1 (UniProt P25490)
Procedure, shortened: as §1

ZADH2 = ZADH2 (UniProt Q8N4Q0)
Procedure, shortened: as §1

ZBTB17 isoform 2 = ZBTB17 isoform 2 (UniProt Q13105)
Procedure, shortened: as §1

ZBTB21 = ZBTB21 (UniProt Q9ULJ3)
Procedure, shortened: as §1

ZBTB43 = ZBTB43 (UniProt O43298)
Procedure, shortened: as §1

ZC3H18 = ZC3H18 (UniProt Q86VM9)
Procedure, shortened: as §1

ZC3H8 = ZC3H8 (UniProt Q8N5P1)
Procedure, shortened: as §1

ZC3HC1 = ZC3HC1 (UniProt Q86WB0)
Procedure, shortened: as §1

ZCCHC9 = ZCCHC9 (UniProt Q8N567)
Procedure, shortened: as §1

ZDHHC17 = ZDHHC17 (UniProt Q8IUH5)
Procedure, shortened: as §1

ZDHHC20 = ZDHHC20 (UniProt Q5W0Z9)
Procedure, shortened: as §1

ZDHHC5 = ZDHHC5 (UniProt Q9C0B5)
Procedure, shortened: as §1

ZDHHC7 isoform 2 = ZDHHC7 isoform 2 (UniProt Q9NXF8)
Procedure, shortened: as §1

ZDHHC8 isoform 3 = ZDHHC8 isoform 3 (UniProt Q9ULC8)
Procedure, shortened: as §1

ZCCHC17 = ZCCHC17 (UniProt Q9NP64)
Procedure, shortened: as §1

YWHAZ [2] = biological target: YWHAZ (UniProt E7ESK7)
Procedure, shortened: as §1

ZDHHC6 = ZDHHC6 (UniProt Q9H6R6)
Procedure, shortened: as §1

Sequence of YY1 (P25490 whole entry, looked up): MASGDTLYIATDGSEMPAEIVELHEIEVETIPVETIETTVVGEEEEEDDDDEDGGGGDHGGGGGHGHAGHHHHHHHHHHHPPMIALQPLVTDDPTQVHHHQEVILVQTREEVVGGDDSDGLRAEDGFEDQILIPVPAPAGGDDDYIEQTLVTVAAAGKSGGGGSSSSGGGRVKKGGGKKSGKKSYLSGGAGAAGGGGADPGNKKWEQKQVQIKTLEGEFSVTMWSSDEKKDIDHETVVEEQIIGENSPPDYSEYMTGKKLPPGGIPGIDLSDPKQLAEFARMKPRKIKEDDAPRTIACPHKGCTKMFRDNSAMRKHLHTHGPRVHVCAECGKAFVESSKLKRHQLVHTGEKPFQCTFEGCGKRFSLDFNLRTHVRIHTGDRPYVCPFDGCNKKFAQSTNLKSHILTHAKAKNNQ
Sequence of ZBTB17 isoform 2 (Q13105 whole entry, looked up, canonical isoform): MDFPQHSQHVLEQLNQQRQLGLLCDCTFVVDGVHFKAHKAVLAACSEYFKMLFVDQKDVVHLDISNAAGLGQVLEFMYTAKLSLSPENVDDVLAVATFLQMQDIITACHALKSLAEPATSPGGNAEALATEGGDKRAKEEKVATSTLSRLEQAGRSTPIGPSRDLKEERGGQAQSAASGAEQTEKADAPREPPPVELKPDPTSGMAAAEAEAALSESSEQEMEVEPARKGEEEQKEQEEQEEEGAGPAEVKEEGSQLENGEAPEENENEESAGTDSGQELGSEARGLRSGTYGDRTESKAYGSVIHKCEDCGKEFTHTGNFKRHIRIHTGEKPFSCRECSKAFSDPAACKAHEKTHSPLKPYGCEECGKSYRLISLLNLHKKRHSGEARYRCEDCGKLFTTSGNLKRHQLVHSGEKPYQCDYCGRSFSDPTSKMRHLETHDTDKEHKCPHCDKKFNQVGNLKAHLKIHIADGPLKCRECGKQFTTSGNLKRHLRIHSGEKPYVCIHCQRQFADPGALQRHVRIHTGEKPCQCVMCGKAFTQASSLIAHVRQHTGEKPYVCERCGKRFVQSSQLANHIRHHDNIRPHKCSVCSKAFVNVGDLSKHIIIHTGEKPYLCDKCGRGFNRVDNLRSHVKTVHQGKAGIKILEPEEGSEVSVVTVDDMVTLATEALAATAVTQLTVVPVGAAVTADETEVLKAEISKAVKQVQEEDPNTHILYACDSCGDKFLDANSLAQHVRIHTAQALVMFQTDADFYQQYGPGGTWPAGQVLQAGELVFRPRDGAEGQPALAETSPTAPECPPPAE
Sequence of ZDHHC6 (Q9H6R6 whole entry, looked up): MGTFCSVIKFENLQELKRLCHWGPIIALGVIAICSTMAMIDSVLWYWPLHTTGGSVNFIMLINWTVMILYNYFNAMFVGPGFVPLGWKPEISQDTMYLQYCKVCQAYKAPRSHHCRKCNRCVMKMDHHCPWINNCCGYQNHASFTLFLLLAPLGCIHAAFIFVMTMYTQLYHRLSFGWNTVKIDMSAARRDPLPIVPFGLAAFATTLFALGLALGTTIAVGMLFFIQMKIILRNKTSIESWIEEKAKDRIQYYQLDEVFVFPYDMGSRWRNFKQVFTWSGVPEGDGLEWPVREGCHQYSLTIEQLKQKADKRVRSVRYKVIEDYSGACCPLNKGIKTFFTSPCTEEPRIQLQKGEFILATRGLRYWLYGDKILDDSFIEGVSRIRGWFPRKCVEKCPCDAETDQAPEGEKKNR
Sequence of YWHAZ (UniProt P63104) (P63104 whole entry, looked up): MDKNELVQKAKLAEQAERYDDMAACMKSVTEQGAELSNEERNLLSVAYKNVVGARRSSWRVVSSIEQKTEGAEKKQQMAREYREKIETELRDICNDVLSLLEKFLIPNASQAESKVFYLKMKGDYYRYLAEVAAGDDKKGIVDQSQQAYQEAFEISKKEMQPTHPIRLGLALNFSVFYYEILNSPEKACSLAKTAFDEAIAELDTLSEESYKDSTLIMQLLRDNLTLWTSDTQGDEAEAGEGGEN
Sequence of ZBTB21 (Q9ULJ3 whole entry, looked up): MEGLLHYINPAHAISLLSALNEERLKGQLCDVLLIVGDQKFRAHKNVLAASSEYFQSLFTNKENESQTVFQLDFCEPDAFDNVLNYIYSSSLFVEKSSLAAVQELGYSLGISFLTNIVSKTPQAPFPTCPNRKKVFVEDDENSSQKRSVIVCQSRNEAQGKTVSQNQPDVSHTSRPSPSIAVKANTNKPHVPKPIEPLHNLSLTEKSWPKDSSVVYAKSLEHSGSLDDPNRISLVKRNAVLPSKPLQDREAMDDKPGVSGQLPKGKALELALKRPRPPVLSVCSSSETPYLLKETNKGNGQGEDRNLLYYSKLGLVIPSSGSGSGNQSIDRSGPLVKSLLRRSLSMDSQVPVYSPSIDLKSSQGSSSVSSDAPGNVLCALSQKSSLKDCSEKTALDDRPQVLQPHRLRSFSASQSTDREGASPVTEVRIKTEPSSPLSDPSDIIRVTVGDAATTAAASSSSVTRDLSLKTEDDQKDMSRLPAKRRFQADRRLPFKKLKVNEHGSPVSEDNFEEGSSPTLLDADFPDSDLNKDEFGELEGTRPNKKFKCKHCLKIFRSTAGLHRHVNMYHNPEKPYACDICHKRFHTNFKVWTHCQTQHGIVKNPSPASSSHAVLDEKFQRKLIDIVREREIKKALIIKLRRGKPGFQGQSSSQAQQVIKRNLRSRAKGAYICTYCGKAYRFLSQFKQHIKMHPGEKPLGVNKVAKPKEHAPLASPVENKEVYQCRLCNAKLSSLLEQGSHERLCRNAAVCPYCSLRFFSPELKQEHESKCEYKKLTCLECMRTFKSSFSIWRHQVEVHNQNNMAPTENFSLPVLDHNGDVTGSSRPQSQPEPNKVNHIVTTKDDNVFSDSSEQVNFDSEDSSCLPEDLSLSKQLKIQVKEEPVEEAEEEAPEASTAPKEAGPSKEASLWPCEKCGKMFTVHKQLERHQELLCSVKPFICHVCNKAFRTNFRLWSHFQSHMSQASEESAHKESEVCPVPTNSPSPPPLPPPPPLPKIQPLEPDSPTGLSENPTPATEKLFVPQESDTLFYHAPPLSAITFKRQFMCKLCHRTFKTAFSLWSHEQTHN
Sequence of ZDHHC17 (Q8IUH5 whole entry, looked up): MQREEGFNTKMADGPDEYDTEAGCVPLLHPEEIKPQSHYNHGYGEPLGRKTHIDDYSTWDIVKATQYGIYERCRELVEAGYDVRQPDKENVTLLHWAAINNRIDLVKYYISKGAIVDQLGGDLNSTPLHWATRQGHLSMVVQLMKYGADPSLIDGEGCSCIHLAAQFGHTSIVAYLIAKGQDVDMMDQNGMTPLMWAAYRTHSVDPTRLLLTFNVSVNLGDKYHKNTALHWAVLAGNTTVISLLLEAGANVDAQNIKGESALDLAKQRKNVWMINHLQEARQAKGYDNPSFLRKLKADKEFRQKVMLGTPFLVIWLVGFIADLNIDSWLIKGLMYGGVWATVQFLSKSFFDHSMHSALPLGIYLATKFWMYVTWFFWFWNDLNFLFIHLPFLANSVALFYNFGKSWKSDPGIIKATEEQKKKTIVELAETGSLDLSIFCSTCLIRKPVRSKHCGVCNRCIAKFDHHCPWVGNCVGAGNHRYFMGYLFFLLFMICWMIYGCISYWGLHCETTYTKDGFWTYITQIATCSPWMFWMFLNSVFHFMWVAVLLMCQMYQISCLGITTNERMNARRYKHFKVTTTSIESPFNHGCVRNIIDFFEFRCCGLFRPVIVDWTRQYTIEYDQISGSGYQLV
Sequence of ZDHHC8 isoform 3 (Q9ULC8 whole entry, looked up, canonical isoform): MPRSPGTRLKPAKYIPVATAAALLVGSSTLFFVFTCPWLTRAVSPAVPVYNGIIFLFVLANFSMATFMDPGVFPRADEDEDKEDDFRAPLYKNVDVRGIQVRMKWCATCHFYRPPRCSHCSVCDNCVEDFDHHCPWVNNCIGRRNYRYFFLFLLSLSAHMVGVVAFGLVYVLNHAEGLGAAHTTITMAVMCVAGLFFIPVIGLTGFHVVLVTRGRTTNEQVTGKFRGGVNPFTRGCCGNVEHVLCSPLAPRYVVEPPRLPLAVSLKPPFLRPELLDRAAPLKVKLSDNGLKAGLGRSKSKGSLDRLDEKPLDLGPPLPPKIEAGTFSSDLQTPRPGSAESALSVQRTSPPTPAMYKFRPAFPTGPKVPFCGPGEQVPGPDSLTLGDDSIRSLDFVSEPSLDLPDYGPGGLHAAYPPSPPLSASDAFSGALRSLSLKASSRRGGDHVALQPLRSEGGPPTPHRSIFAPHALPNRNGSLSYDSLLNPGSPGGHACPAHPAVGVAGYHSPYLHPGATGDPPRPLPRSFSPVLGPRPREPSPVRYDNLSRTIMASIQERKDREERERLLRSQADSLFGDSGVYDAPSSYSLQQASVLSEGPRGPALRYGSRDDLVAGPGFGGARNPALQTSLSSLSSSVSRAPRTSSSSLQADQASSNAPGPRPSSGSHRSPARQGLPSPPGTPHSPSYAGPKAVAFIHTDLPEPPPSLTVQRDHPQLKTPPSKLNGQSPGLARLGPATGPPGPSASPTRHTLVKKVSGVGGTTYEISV
Sequence of ZDHHC7 isoform 2 (Q9NXF8 whole entry, looked up, canonical isoform): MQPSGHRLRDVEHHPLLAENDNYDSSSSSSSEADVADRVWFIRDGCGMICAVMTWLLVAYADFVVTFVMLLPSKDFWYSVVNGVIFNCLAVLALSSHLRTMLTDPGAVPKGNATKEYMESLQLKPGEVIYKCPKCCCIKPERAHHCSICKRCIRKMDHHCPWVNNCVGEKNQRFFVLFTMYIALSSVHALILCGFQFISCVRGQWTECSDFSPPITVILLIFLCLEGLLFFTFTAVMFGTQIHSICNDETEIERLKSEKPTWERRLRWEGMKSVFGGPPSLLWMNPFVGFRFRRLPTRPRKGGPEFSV
Sequence of ZCCHC9 (Q8N567 whole entry, looked up): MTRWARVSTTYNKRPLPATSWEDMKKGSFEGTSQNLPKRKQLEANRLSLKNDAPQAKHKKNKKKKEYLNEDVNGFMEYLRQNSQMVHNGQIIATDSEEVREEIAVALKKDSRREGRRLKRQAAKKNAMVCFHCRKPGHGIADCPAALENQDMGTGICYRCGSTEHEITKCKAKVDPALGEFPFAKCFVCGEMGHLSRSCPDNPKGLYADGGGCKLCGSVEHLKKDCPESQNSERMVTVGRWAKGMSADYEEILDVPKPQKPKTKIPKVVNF

Row | SMILES | log2 fold change (YWHAB) | log2 fold change (YWHAQ) | log2 fold change (YWHAZ [1]) | log2 fold change (YY1) | log2 fold change (ZADH2) | log2 fold change (ZBTB17 isoform 2) | log2 fold change (ZBTB21) | log2 fold change (ZBTB43) | log2 fold change (ZC3H18) | log2 fold change (ZC3H8) | log2 fold change (ZC3HC1) | log2 fold change (ZCCHC9) | log2 fold change (ZDHHC17) | log2 fold change (ZDHHC20) | log2 fold change (ZDHHC5) | log2 fold change (ZDHHC7 isoform 2) | log2 fold change (ZDHHC8 isoform 3) | log2 fold change (ZCCHC17) | log2 fold change (YWHAZ [2]) | log2 fold change (ZDHHC6)
1 | CC(C)c1cnn2c(NCc3ccccc3)cc(NCCCCCCN)nc12 | 0.014 (inactive) | -0.026 (inactive) | 0.052 (inactive) | -0.24 (active) | -0.019 (inactive) | 0.054 (inactive) | -0.027 (inactive) | 0.138 (inactive) | -0.122 (inactive) | 0.177 (inactive) | -0.151 (inactive) | 0.004 (inactive) | -0.061 (inactive) | -0.229 (inactive) | 0.007 (inactive) | -0.008 (inactive) |  |  |  | 
2 | Cc1cn(-c2cc(NC(=O)c3ccc(C)c(Nc4nccc(-c5cccnc5)n4)c3)cc(C(F)(F)F)c2)cn1 [nilotinib] | 0.039 (inactive) | 0.018 (inactive) | 0.04 (inactive) | -0.033 (inactive) | 0.04 (inactive) |  | 0.023 (inactive) | -0.157 (inactive) | 0.099 (inactive) | 0.016 (inactive) | -0.052 (inactive) | -0.046 (inactive) | -0.004 (inactive) | 0.016 (inactive) | 0.091 (inactive) | 0.104 (inactive) | 0.086 (inactive) |  |  | 
3 | CNC(=O)c1ccc(Nc2ncc(C(F)(F)F)c(NCc3nccnc3N(C)S(C)(=O)=O)n2)cc1 [defactinib] | -0.022 (inactive) | 0 (inactive) | 0 (inactive) | -0.299 (active) | 0.025 (inactive) |  | -0.033 (inactive) | 0.063 (inactive) | -0.234 (inactive) | 0.228 (inactive) | -0.227 (inactive) | 0.216 (inactive) | -0.007 (inactive) | -0.231 (inactive) | -0.097 (inactive) | 0.001 (inactive) |  | 0.149 (inactive) |  | 
4 | Cc1ncc(-c2ccnc(Nc3ccc(S(C)(=O)=O)cc3)n2)n1C(C)C | 0 (inactive) | -0.026 (inactive) | -0.003 (inactive) | -0.207 (inactive) | 0.066 (inactive) |  | 0.061 (inactive) | 0.16 (inactive) | -0.162 (inactive) | 0.036 (inactive) | -0.01 (inactive) | 0.005 (inactive) | -0.022 (inactive) | 0.022 (inactive) | -0.009 (inactive) | 0.059 (inactive) | -0.014 (inactive) |  |  | 
5 | COC(=O)N[C@@H](C)CNc1nccc(-c2cn(C(C)C)nc2-c2cc(Cl)cc(NS(C)(=O)=O)c2F)n1 [encorafenib] | -0.003 (inactive) | -0.016 (inactive) | -0.031 (inactive) | 0.066 (inactive) | 0.045 (inactive) |  |  | 0.065 (inactive) | -0.03 (inactive) | -0.01 (inactive) | 0.05 (inactive) | 0.002 (inactive) | -0.015 (inactive) | -0.058 (inactive) | -0.028 (inactive) | -0.043 (inactive) |  |  | -0.156 (inactive) | 0.006 (inactive)
6 | COc1cc2ncnc(Nc3ccc(F)c(Cl)c3)c2cc1OCCCN1CCOCC1 [gefitinib] | -0.001 (inactive) | 0.007 (inactive) | 0.005 (inactive) | -0.076 (inactive) | -0.029 (inactive) |  | -0.125 (inactive) | 0.025 (inactive) | -0.033 (inactive) | 0.021 (inactive) | 0.004 (inactive) | -0.062 (inactive) | 0.04 (inactive) | -0.067 (inactive) | 0.031 (inactive) | 0.062 (inactive) | 0.023 (inactive) |  |  | 
7 | CNC(=O)c1ccccc1Nc1nc(Nc2ccc(N3CCOCC3)cc2OC)ncc1Cl | 0.019 (inactive) | 0.049 (inactive) | -0.013 (inactive) | -0.046 (inactive) | -0.051 (inactive) | -0.041 (inactive) | -0.012 (inactive) | -0.007 (inactive) | -0.01 (inactive) | 0.019 (inactive) | 0.067 (inactive) | 0.058 (inactive) | 0.146 (inactive) | 0 (inactive) | 0.006 (inactive) | -0.016 (inactive) |  |  |  | 
8 | NC(=O)Nc1cc(-c2cccc(F)c2)sc1C(=O)N[C@H]1CCCNC1 | -0.027 (inactive) | 0.065 (inactive) | 0.098 (inactive) | 0.037 (inactive) | -0.074 (inactive) | -0.032 (inactive) | -0.083 (inactive) | -0.018 (inactive) | -0.037 (inactive) | 0.025 (inactive) | -0.016 (inactive) | -0.11 (inactive) | 0.084 (inactive) | -0.219 (inactive) | -0.081 (inactive) |  |  | -0.064 (inactive) |  | 
9 | CNCc1ccc(-c2[nH]c3cc(F)cc4c3c2CCNC4=O)cc1 [rucaparib] | -0.078 (inactive) | -0.016 (inactive) | -0.041 (inactive) | -0.05 (inactive) | -0.071 (inactive) |  |  | -0.272 (inactive) | 0.029 (inactive) | 0.19 (inactive) | -0.047 (inactive) | 0.4 (inactive) | -0.034 (inactive) | 0.115 (inactive) | 0.086 (inactive) | -0.067 (inactive) |  |  | -0.057 (inactive) | 0.176 (inactive)
10 | CN1CCC(CNc2ccc3ncc(-c4cccc(OC(F)(F)F)c4)n3n2)CC1 | -0.042 (inactive) | 0.585 (inactive) | 0.035 (inactive) | -0.21 (inactive) | 0.023 (inactive) |  | -0.149 (inactive) | 0.032 (inactive) | -0.044 (inactive) | 0.397 (active) | -0.402 (active) | 0.181 (inactive) | 0.065 (inactive) | 0.035 (inactive) | 0.31 (active) | -0.415 (active) |  |  |  | 0.011 (inactive)
11 | NC(=O)c1ccc2nc(-c3ccc(Oc4ccc(Cl)cc4)cc3)[nH]c2c1 | -0.012 (inactive) | -0.021 (inactive) | 0.011 (inactive) | 0.03 (inactive) | 0.052 (inactive) | 0.03 (inactive) | 0.053 (inactive) | 0.037 (inactive) | 0.045 (inactive) | 0.027 (inactive) | -0.034 (inactive) | 0.025 (inactive) | -0.046 (inactive) | 0.14 (inactive) | 0.027 (inactive) | 0.022 (inactive) |  |  |  | 
12 | CC1=C(C(=O)Nc2cc3cn[nH]c3cc2F)C(c2ccc(C(F)(F)F)cc2)CC(=O)N1 (configuration not stated) | 0.001 (inactive) | 0.107 (inactive) | 0.058 (inactive) | 0.059 (inactive) | -0.014 (inactive) |  | 0.033 (inactive) | -0.04 (inactive) | 0.022 (inactive) | -0.072 (inactive) | 0.057 (inactive) | 0.012 (inactive) | -0.013 (inactive) | 0.047 (inactive) | 0.022 (inactive) | 0.114 (inactive) | -0.083 (inactive) |  |  | 
